The nature of assay [1]: qHTS of pediatric cancer cell lines to identify multiple opportunities for drug repurposing: Primary screen for OHS-50 cells (AID 1347103). Note: nearly all actives have a fitted effect of over 40% in size. Note: potency is the fitted concentration of half-maximal effect. An outline of the steps:
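Cells (500-1,000/well) rested 5 h, then received compounds for 48 h; metabolically active cells were measured by CellTiter-Glo luminescence. Final concentrations spanned up to 46 µM (MIPE, 11-point) or 0.59 nM-46 µM (NPC, 8-point) in primary screens, 11-point in follow-ups.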
On the technique in general: qHTS replaces the single test concentration by a dilution series.

The nature of assay [2]: qHTS of pediatric cancer cell lines to identify multiple opportunities for drug repurposing: Primary screen for RD cells (AID 1347104). Note: nearly all actives have a fitted effect of over 55% in size. Note: potency is the fitted concentration of half-maximal effect. An outline of the steps:
(§1)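 Phenotypic viability qHTS, 48 h compound exposure, CellTiter-Glo luminescence read-out; multi-concentration dosing so that potency and efficacy derive directly from the primary screen's curves.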

A short description of assay [3]: qHTS of pediatric cancer cell lines to identify multiple opportunities for drug repurposing: Primary screen for MG 63 (6-TG R) cells (AID 1347105). Note: nearly all actives have a fitted effect of over 50% in size. Note: potency is the fitted concentration of half-maximal effect. An outline of the steps:
as §1

Assay [4] is described as follows: qHTS of pediatric cancer cell lines to identify multiple opportunities for drug repurposing: Primary screen for control Hh wild type fibroblast cells (AID 1347106).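 Note: series mostly up to about 46 µM; a drop in luminescence marks cytotoxicity and a rise apparent proliferation; nearly all actives have a fitted effect of over 55% in size.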 An outline of the steps: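 Cells (500-1,000/well) in growth media were settled 5 h at 37 degrees C, then given compounds for 48 h. Viability was read as CellTiter-Glo luminescence. Primary runs used MIPE at 11 points (0.78 nM-46 µM) and NPC at 8 points (0.59 nM-46 µM); follow-ups used 11 points.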

Assay [5] is described as follows: qHTS of pediatric cancer cell lines to identify multiple opportunities for drug repurposing: Primary screen for Rh41 cells (AID 1347108). Note: nearly all actives have a fitted effect of over 70% in size. Note: potency is the fitted concentration of half-maximal effect. In outline:
as §1

A short description of assay [6]: qHTS of pediatric cancer cell lines to identify multiple opportunities for drug repurposing: Primary screen for Rh30 cells (AID 1347107). Note: series mostly up to about 46 µM; nearly all actives have a fitted effect of over 75% in size. In outline: (§2)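 Viability after 48 h compound treatment at 37C, 500-1,000 cells/well, read as ATP luminescence with CellTiter-Glo. Primary screens used 11-point (MIPE, 0.78 nM-46 µM) or 8-point (NPC, 0.59 nM-46 µM) final concentrations; follow-up screens used 11-point dilutions.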

A short description of assay [7]: qHTS of pediatric cancer cell lines to identify multiple opportunities for drug repurposing: Confirmatory screen for NB1643 cells (AID 1347109). Note: potency is the fitted concentration of half-maximal effect; nearly all actives have a fitted effect of over 45% in size. An outline of the steps:
as §2

The nature of assay [8]: qHTS of pediatric cancer cell lines to identify multiple opportunities for drug repurposing: Confirmatory screen for A673 cells (AID 1347110). Note: potency is the fitted concentration of half-maximal effect; nearly all actives have a fitted effect of over 65% in size. An outline of the steps: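 A673 cells at 500-1,000 cells/well were dosed 5 h after plating, in dilution series up to 46 uM final; primary runs used 8 or 11 points and confirmatory runs used 11 points. Viability was read by CellTiter-Glo luminescence after 48 h, against DMSO and 2.3 uM bortezomib controls.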

A short description of assay [9]: qHTS of pediatric cancer cell lines to identify multiple opportunities for drug repurposing: Confirmatory screen for SK-N-MC cells (AID 1347111).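 Note: potency is the fitted concentration of half-maximal effect; cells exposed to compound for 48 h before the readout; nearly all actives have a fitted effect of over 70% in size.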 An outline of the steps:
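SK-N-MC cells at 500-1,000 cells/well in growth media were pre-incubated 5 h, then exposed to compounds at 11-point dilutions for 48 h at 37 degrees C, 5% CO2. Viability was read as CellTiter-Glo luminescence.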

Assay [10] is described as follows: qHTS of pediatric cancer cell lines to identify multiple opportunities for drug repurposing: Confirmatory screen for BT-12 cells (AID 1347112). Note: potency is the fitted concentration of half-maximal effect; nearly all actives have a fitted effect of over 55% in size. An outline of the steps:
as §2

Assay [11] in a line: qHTS of pediatric cancer cell lines to identify multiple opportunities for drug repurposing: Confirmatory screen for LAN-5 cells (AID 1347113). Note: potency is the fitted concentration of half-maximal effect; nearly all actives have a fitted effect of over 65% in size. In outline: as §2
The nature of assay [12]: qHTS of pediatric cancer cell lines to identify multiple opportunities for drug repurposing: Confirmatory screen for DAOY cells (AID 1347114). Note: nearly all actives have a fitted effect of over 65% in size. An outline of the steps:
(§3)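 Viability measured as metabolically active cells via CellTiter-Glo luminescence following 48 hours of compound exposure, 11-point dilutions in confirmatory testing. 500-1,000 cells/well plated 5 hours before dosing; controls were DMSO and 2.3 µM bortezomib.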

Assay [13] is described as follows: qHTS of pediatric cancer cell lines to identify multiple opportunities for drug repurposing: Confirmatory screen for NB-EBc1 cells (AID 1347115). Note: nearly all actives have a fitted effect of over 45% in size. An outline of the steps: as §2
Assay [14] can be described thus: qHTS of pediatric cancer cell lines to identify multiple opportunities for drug repurposing: Confirmatory screen for SJ-GBM2 cells (AID 1347116). Note: nearly all actives have a fitted effect of over 60% in size. An outline of the steps:
as §3

Assay [15] in a line: qHTS of pediatric cancer cell lines to identify multiple opportunities for drug repurposing: Confirmatory screen for BT-37 cells (AID 1347117). Note: potency is the fitted concentration of half-maximal effect; nearly all actives have a fitted effect of over 55% in size. In outline: as §2
The nature of assay [16]: qHTS of pediatric cancer cell lines to identify multiple opportunities for drug repurposing: Confirmatory screen for TC32 cells (AID 1347118). Note: potency is the fitted concentration of half-maximal effect; nearly all actives have a fitted effect of over 65% in size. In outline:
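Luminescent ATP read-out (CellTiter-Glo) of metabolically active TC32 cells after 48 h exposure. Concentration-response curves came from 11-point (MIPE, 0.78 nM–46 µM) or 8-point (NPC, 0.59 nM–46 µM) primary titrations; follow-up used 11 points.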

Assay [17] is described as follows: qHTS of pediatric cancer cell lines to identify multiple opportunities for drug repurposing: Confirmatory screen for MG 63 (6-TG R) cells (AID 1347119). Note: nearly all actives have a fitted effect of over 55% in size. An outline of the steps:
as §2

Assay [18] in a line: qHTS of pediatric cancer cell lines to identify multiple opportunities for drug repurposing: Confirmatory screen for control Hh wild type fibroblast cells (AID 1347121). Note: nearly all actives have a fitted effect of over 70% in size. An outline of the steps:
as §2

The nature of assay [19]: qHTS of pediatric cancer cell lines to identify multiple opportunities for drug repurposing: Confirmatory screen for U-2 OS cells (AID 1347122). Note: nearly all actives have a fitted effect of over 65% in size. Particulars: outcome: dose series up to 45.9 µM. An outline of the steps:
as §2

Records with an inconclusive call do not appear. Unmarked numbers belong to inactive results. The source made the active and inactive calls. Calls come from the whole dose curve; as a rule, active = well fitted curve in the direction sought with a large enough effect; inconclusive = small, poorly fitted or top-dose-only effect, or another doubt; inactive = no such curve, though single readings can be large; an effect the other way counts as inactive or inconclusive.

Turning to `CNCC(O)c1ccc(O)c(O)c1` (configuration not stated), the Potency result in assay [1], in [2], in assay [3] and in assay [5] was “inactive” in each case. The outcome in assay [4] was inactive.
`COCCOC(=O)C1=C(C)NC(C)=C(C(=O)OC/C=C/c2ccccc2)C1c1cccc([N+](=O)[O-])c1` (configuration not stated): in assay [1], the Potency was 19.5 µM (active). For the same molecule, the result in [4] and in assay [6] was inactive.
In the case of `CN1CCCCC1CCN1c2ccccc2Sc2ccc(S(C)=O)cc21` (configuration not stated), the Potency result in assay [2], in assay [3] and in assay [5] was “inactive” throughout. The outcome in [4] and in assay [6] was inactive.
As to `CCN(CC)CCNC(=O)c1c(C)[nH]c(/C=C2\C(=O)Nc3ccc(F)cc32)c1C`, the Potency is 1.23 µM (active) in assay [1], 15 µM (active) in assay [2], 21.1 µM (active) in [3] and 21.1 µM (active) in assay [5].
Take `NC1[C@H]2CN(c3nc4c(cc3F)c(=O)c(C(=O)O)cn4-c3ccc(F)cc3F)C[C@@H]12` (some centres not stated): the Potency entry in assay [1] and in assay [3] was “inactive” each time. Further, in [6], the outcome was inactive.
For the molecule `CC1=C(/C=C/C(C)=C/C=C/C(C)=C/C(=O)O)C(C)(C)CCC1`, the Potency in [1] is 0.0309 µM (active). For the same molecule, the Potency entry in assay [2] and in [5] was “inactive” each time. Also, the molecule was called inactive in [4] and in assay [6].
In the case of `CC(=O)NC(Cc1ccccc1)C(=O)O` (configuration not stated), the Potency entry in assay [1], in [2] and in [5] was “inactive” each time. The result in [4] and in assay [6] was inactive.
On to `CN1CCN(C2Cc3ccccc3Sc3ccc(Cl)cc32)CC1` (configuration not stated), for which, in assay [1], the Potency is 27.6 µM (active). Also, the result in assay [4] and in [6] was inactive.
`CC(O)CN(CCN(CC(C)O)CC(C)O)CC(C)O` (configuration not stated): the Potency result in [1], in [2], in assay [3] and in assay [5] was “inactive” in each case. Also, the call in assay [6] was inactive.
For `CCCCC/C(C=O)=C\c1ccccc1`, the Potency in [1] was 0.001 µM (active); in assay [7], 7.37 µM (active); in assay [8], 2.93 µM (active); in assay [9] it was 9.27 µM (active); in assay [10], 26.1 µM (active); in [11], 5.22 µM (active). Moreover, the Potency in assay [15] is 14.7 µM (active); in assay [16], 6.57 µM (active). Also, the Potency result in assay [2], in assay [3], in assay [5], in [13], in assay [14] and in assay [17] was “inactive” in each case. Moreover, the molecule was called inactive in [4], in assay [6], in [12], in assay [18] and in [19].
Take `O=C(CCCN1CCN(c2ccccn2)CC1)c1ccc(F)cc1`: the Potency entry in assay [2], in [3] and in assay [5] was “inactive” in each case. In addition, the outcome in [4] and in assay [6] was inactive.
In the case of `O=C1O[C@H](CO)[C@@H](O)[C@H](O)[C@H]1O`, the Potency entry in assay [1], in assay [2], in [3] and in assay [5] was “inactive” in each case. For the same molecule, the molecule was called inactive in assay [4] and in assay [6].
Regarding `Cn1c(=O)c2c(ncn2CC2OCCO2)n(C)c1=O`, the Potency entry in assay [1], in [2], in assay [3] and in [5] was “inactive” in each case. The outcome in assay [6] was inactive.
`CC(CN1c2ccccc2Sc2ccccc21)N(C)C` (configuration not stated): the Potency entry in assay [3] is “inactive”. Besides, the molecule was called inactive in assay [4] and in assay [6].
As for `OCC(CO)N[C@H]1C[C@](O)(CO)[C@@H](O)[C@H](O)[C@H]1O`, the Potency result in assay [1], in assay [2], in assay [3] and in [5] was “inactive” in each case. The outcome in assay [4] and in [6] was inactive.
Turning to `NC(=O)c1ncn([C@@H]2O[C@H](CO)[C@@H](O)[C@H]2O)c1N`, the Potency result in assay [1], in assay [2], in assay [3] and in assay [5] was “inactive” in each case. The outcome in assay [6] was inactive.
Turning to `NS(=O)(=O)c1cc2c(cc1Cl)NC(CSCc1ccccc1)=NS2(=O)=O`, the Potency result in [1], in assay [2], in assay [3] and in assay [5] was “inactive” throughout. The molecule was called inactive in assay [4] and in [6].
Consider `CC(CN(C)C)CN1c2ccccc2CCc2ccccc21` (configuration not stated), for which, in assay [1], the Potency was 17.4 µM (active). In addition, the Potency entry in [3] and in assay [5] was “inactive” in each case. Further, the outcome in assay [4] and in [6] was inactive.
Regarding `NC(=O)c1ncn([C@@H]2O[C@H](CO)[C@@H](O)[C@H]2O)n1`, the Potency entry in [2] and in assay [5] was “inactive” throughout. Besides, the outcome in assay [4] and in assay [6] was inactive.
`O=C1OC(OC(=O)c2cccnc2Nc2cccc(C(F)(F)F)c2)c2ccccc21` (configuration not stated): the Potency entry in assay [1], in [2], in [3] and in assay [5] was “inactive” throughout. In addition, the molecule was called inactive in assay [6].

The record behind these values is PubChem BioAssay (NCATS).
